Data from PubChem BioAssay (Tox21).
Results filed as inconclusive are left out. Active and inactive are the calls of the source. Calls follow the shape of the dose curve; as a rule, active = well fitted inhibition curve with a large enough effect in the signal ratio in the repeat runs (not every such curve was filed as active); inconclusive = weak or mixed curves, or effect the other way; inactive = no such curve, though single readings can be large or run the other way; the % refers to the signal ratio.

Molecular target: Estrogen receptor beta (Homo sapiens) (UniProt Q92731)
Test: qHTS assay to identify small molecule antagonists of the estrogen receptor beta (ER-beta) signaling pathway (AID 1259378)
Settings: ER-beta-UAS-bla HEK293T, beta-lactamase FRET ratio, 16 h; series mostly up to 92.4 µM; activity, negative = inhibition: at the top concentration
Source text: National Center for Advancing Translational Sciences [NCATS]
NIH Chemical Genomics Center [NCGC]
U.S. Environmental Protection Agency [EPA]
National Institutes of Environmental Health Sciences [NIEHS]
National Toxicology Program [NTP]
U.S. Food and Drug Administration [FDA]
Estrogen receptor (ER), a nuclear hormone receptor, plays an important role in development, metabolic homeostasis and reproduction. Two subtypes of ER, ER-alpha and ER-beta, have similar expression patterns with some uniqueness in both types. Endocrine disrupting chemicals (EDCs) and their interactions with steroid hormone receptors like ER causes disruption of normal endocrine function. To identify the compounds that inhibit ER signaling, an ER-beta-UAS-bla GripTite cell line (Life Technologies, Madison, WI, USA) containing a beta-lactamase reporter gene under the control of an UAS response element was used to screen Tox21 10K compound library.
Tox21 Assay Protocol Summary:
ER-beta-UAS-bla HEK293T cells were dispensed at 2,000 cells/4 uL of assay medium containing 2% charcoal stripped FBS per well into black wall/clear-bottom 1536-well plates using a Multidrop Combi (ThermoFisher Scientific, Waltham, MA) dispenser. After the assay plates were incubated at a 37C and 5% CO2 for 6 hr, 23 nL of compounds dissolved in DMSO, positive controls or DMSO only was transferred to the assay plate by a Pintool station (Kalypsys, San Diego, CA), followed by addition of 1 uL (1nM as final concentration) of 17-beta-estradiol (E2) in assay medium using a BioRAPTR FRD (Flying Reagent Dispenser, Aurora Discovery, San Diego, CA). The plates were incubated at 37C and 5% CO2 for 16 hr. Then 1 uL of LiveBLAzerTM B/G FRET substrate was added using a Flying Reagent Dispenser, the plates were incubated at room temperature for 2 hours, and fluorescence intensity was measured by an Envision plate reader (PerkinElmer, Shelton, CT).
% is scaled to controls: 0 for no effect and ±100 for the full control effect.

Chain of Estrogen receptor beta (Homo sapiens) (Q92731 whole entry, looked up): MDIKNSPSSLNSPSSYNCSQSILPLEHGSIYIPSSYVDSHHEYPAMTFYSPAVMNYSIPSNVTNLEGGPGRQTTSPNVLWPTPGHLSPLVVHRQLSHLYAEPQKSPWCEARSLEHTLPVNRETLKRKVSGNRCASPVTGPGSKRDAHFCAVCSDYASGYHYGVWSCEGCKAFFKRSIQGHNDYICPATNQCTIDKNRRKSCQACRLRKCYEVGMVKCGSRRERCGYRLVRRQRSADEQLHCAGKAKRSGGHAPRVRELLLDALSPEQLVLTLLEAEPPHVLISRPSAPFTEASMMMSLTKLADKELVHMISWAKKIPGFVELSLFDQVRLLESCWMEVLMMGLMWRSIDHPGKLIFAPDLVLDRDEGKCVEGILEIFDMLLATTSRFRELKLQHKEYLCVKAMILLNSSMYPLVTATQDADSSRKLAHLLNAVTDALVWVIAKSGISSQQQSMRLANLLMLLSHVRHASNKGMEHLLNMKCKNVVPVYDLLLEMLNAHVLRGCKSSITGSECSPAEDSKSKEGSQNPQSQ

Row | Compound | activity, negative = inhibition
1 | C=CCCCCCCCCCCCC | -6.61% (inactive)
2 | C=C(C)C(=O)OCCOP(=O)(O)OCCOC(=O)C(=C)C | -0.333% (inactive)
3 | CCCCCCCC/C=C\CCCCCCCC(=O)OCCCC | 0.587% [at 19 µM] (inactive)
4 | CC(C)OC(=O)CCCCC(=O)OC(C)C | 10.4% (inactive)
5 | N[C@@H](COP(=O)(O)O)C(=O)O | 18.6% [at 19 µM] (inactive)
6 | CCN(CC)CC(=O)Nc1c(C)cccc1C | 9.29% [at 42.5 µM] (inactive)
7 | CC(=C(CCOC(=O)C(C)C)SSC(CCOC(=O)C(C)C)=C(C)N(C=O)Cc1cnc(C)nc1N)N(C=O)Cc1cnc(C)nc1N | -14.3% [at 42.5 µM] (inactive)
8 | C=CC(OCC)OCC | 1.95% (inactive)
9 | CCCCCCOC(=O)CC | 9.18% (inactive)
10 | CCOCCOCCOCC | 0.125% (inactive)
11 | Cc1cc(Cl)c(C)cc1Cl | -8.99% (inactive)
12 | CN(C)C(=O)CNC(=O)Cc1ccccc1 | 5.21% [at 42.5 µM] (inactive)
13 | CC(C)(C)c1nnc(NS(=O)(=O)c2ccc(N)cc2)s1 | 6.94% [at 42.5 µM] (inactive)
14 | O=C(CS(=O)Cc1ccco1)NC/C=C\COc1cc(CN2CCCCC2)ccn1 (stereo not given) | 21.8% [at 42.5 µM] (inactive)
15 | C[C@@H](O)[C@H]1C(=O)N2C(C(=O)O)=C(SCCN=CN)C[C@H]12 | 7.7% [at 42.5 µM] (inactive)
16 | O=S(=O)(O)c1ccc2cc(O)c(S(=O)(=O)O)cc2c1 | -0.969% (inactive)
17 | CCN1CCc2nc(N)oc2CC1 | 12.5% [at 42.5 µM] (inactive)
18 | CC/C=C\CC1=C(C)CCC1=O | 4.22% (inactive)
19 | Cc1cc(C(C)(C)C)c(O)c(C)c1CC1=NCCN1 | -3.03% [at 42.5 µM] (inactive)
20 | O=C(NCCc1c[nH]c2ccccc12)c1cccnc1 | -2.1% [at 42.5 µM] (inactive)

Row | Compound | activity, negative = inhibition
21 | Oc1cn2c(n1)Nc1ccc(Cl)c(Cl)c1C2 | 0.533% [at 19 µM] (inactive)
22 | O=C(O)Cc1ccc(Cl)cc1Cl | 22.6% (inactive)
23 | O=C(OCc1ccccc1)C(=O)OCc1ccccc1 | 3.93% (inactive)
24 | O=C(Nc1ccc(Cl)c(Cl)c1)C1CC1 | -15.9% [at 42.5 µM] (inactive)
25 | CCCCCCCCOS(=O)(=O)O | 9.28% (inactive)
26 | C=C(C)C(=O)OCC(C)(C)COC(=O)C(=C)C | 0.248% (inactive)
27 | COC(=O)CCc1ccc(OCC(O)CNC(C)C)cc1 (stereo not given) | 6.34% [at 42.5 µM] (inactive)
28 | CCCCC(CC)COCCO (stereo not given) | 1.58% (inactive)
29 | NS(=O)(=O)c1cc2c(cc1Cl)CN(C1CCCCC1)C2=O | -0.565% [at 42.5 µM] (inactive)
30 | COC(=O)c1ccccc1C(=O)c1ccc(OCCN2CCCCC2)cc1 | -2.09% [at 42.5 µM] (inactive)
31 | Nc1ncnc(Nc2ccccc2)n1 | -8.39% [at 42.5 µM] (inactive)
32 | CCCOC(=O)C(C)O (stereo not given) | -0.512% (inactive)
33 | O=C(NCC(O)CO)c1c(I)c(C(=O)NCC(O)CO)c(I)c(N(CCO)C(=O)CO)c1I (stereo not given) | 5.91% [at 42.5 µM] (inactive)
34 | O=C(NCCN1CCOCC1)c1ccc(Cl)cc1 | 10.6% [at 42.5 µM] (inactive)
35 | O=C(O)c1cc(Br)c(O)c(Br)c1 | 5.27% (inactive)
36 | CCOC(=O)[C@H](CCc1ccccc1)N[C@@H](C)C(=O)N1C(=O)N(C)C[C@H]1C(=O)O | 0.97% [at 42.5 µM] (inactive)
37 | CC(C)C[C@H](NC(=O)CNC(=O)[C@H](Cc1ccc(O)cc1)NC(=O)[C@H](CO)NC(=O)[C@H](Cc1c[nH]c2ccccc12)NC(=O)[C@H](Cc1cnc[nH]1)NC(=O)[C@@H]1CCC(=O)N1)C(=O)N[C@@H](CCCN=C(N)N)C(=O)N1CCC[C@H]1C(=O)NCC(N)=O (stereo in doubt) | -1.54% [at 42.5 µM] (inactive)
38 | Cc1c(I)c(=O)n(-c2ccccc2)n1C | 4.68% [at 42.5 µM] (inactive)
39 | N#Cc1ccc(C(=O)O)cc1 | 8.44% (inactive)
40 | CC(=O)NCc1c(I)c(NC(C)=O)c(I)c(C(=O)O)c1I | 19.4% [at 42.5 µM] (inactive)
